Records with an inconclusive call do not appear. Active and inactive are the calls of the source.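 The calls were made as follows: active = potency, the concentration giving half inhibition in the gel assay, of 75 µM or lower; inconclusive = potency above 75 µM yet under 100 µM; inactive = potency of 100 µM or weaker, or none.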
target: Ubiquitin carboxyl-terminal hydrolase 1 (Homo sapiens) + WD repeat-containing protein 48 (Homo sapiens) (UniProt O94782+Q8TAF3); experiment: Inhibitors of USP1/UAF1: Hit Validation in USP1 Diubiquiting Gel Assay; conditions: USP1/UAF1 K63 diubiquitin cleavage, SDS-PAGE gel
Description: Deubiquitinating enzymes (DUBs) are a class of enzymes that can cleave isopeptide bond formed between the C-terminal carboxylate of ubiquitin and a lysine side-chain amino group on the target protein. Among them, ubiquitin specific proteases (USPs) constitute the largest DUB family. Human USPs are emerging as promising targets for pharmacological intervention because of their connection to a number of human diseases, including prostate, colon and breast cancer (1, 2), pediatric acute lymphoblastic leukemia (3), and familial cylindromatosis (4). The advantage of inhibiting USPs lies in the potential specificity of therapeutic intervention that can lead to better efficacy and reduce nonspecific side effects. In a collaboration between the University of Delaware and the NIH Chemical Genomics Center, a high-throughput screen assay was developed to screen for USP1/UAF1 inhibitors. This miniaturized assay has a fluorescent read-out and is used to screen the NIH Molecular Libraries Small Molecule Repository (MLSMR) in order to identify a small molecule that inhibits USP1. Follow-up assays have also been developed to further test the hits from the primary screen. This assay validates the hits identified from the primary screen using a USP1 diubiquiting gel assay. NIH Chemical Genomics Center [NCGC] NIH Molecular Libraries Probe Centers Network [MLPCN] MLPCN Grant: DA030552 Assay Submitter (PI): Zhihao Zhuang, University of Delaware 1. Priolo, C., et al. (2006) The isopeptidase USP2a protects human prostate cancer from apoptosis. Cancer Res 66, 8625-8632 2. Popov, N., et al. (2007) The ubiquitin-specific protease USP28 is required for MYC stability. Nat Cell Biol 9, 765-774 3. De Pitta, C., et al. (2005) A leukemia-enriched cDNA microarray platform identifies new transcripts with relevance to the biology of pediatric acute lymphoblastic leukemia. Haematologica 90, 890-898 4. Kovalenko, A., et al. (2003) The tumour suppressor CYLD negatively regulates NF-kappaB signalling by deubiquitination. Nature 424, 801-805
The inhibition assay contains 100 nM for USP1/UAF1, 2 microM K63 linked diubiquitin, and inhibitors at varied concentrations (0.08 microM - 114 microM). The reaction was allowed for 1 hour at 37 degrees C, and quenched by the addition of Laemmli sample buffer. The reaction product was separated on a 20% denaturing SDS-PAGE gel and stained with Coomassie Blue. The intensity of the individual diubiquitin and monoubiquitin band was quantified using Quantity One 4.3.1 (Biorad, Hercules, CA). The percentage of the conversion was determined and used to calculate the reaction rate. The rate was plotted against inhibitor concentrations and fitted to determine the IC50 values using GraphPad Prism (GraphPad Software, Inc. La Jolla, CA).

Ubiquitin carboxyl-terminal hydrolase 1 (Homo sapiens) + WD repeat-containing protein 48 (Homo sapiens), sequence (O94782 whole entry, looked up): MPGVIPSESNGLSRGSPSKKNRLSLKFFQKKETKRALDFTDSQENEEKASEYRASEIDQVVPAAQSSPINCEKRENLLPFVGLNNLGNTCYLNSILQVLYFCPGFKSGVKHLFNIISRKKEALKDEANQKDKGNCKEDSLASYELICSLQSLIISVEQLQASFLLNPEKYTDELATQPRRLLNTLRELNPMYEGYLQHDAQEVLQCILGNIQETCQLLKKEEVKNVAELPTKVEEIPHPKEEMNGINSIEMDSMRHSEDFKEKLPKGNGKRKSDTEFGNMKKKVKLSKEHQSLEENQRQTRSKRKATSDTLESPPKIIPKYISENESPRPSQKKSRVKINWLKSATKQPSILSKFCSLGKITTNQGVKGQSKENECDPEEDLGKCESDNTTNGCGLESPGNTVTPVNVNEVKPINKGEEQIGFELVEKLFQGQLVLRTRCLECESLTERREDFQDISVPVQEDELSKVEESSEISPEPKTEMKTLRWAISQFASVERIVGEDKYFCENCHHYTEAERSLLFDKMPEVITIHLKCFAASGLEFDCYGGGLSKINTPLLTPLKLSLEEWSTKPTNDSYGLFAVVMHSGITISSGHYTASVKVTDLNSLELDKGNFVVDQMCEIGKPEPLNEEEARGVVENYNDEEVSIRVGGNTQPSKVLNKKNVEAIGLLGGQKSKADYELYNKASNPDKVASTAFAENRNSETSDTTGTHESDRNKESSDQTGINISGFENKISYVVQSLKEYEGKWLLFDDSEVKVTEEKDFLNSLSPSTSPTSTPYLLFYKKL
Ubiquitin carboxyl-terminal hydrolase 1 (Homo sapiens) + WD repeat-containing protein 48 (Homo sapiens), sequence (Q8TAF3 whole entry, looked up): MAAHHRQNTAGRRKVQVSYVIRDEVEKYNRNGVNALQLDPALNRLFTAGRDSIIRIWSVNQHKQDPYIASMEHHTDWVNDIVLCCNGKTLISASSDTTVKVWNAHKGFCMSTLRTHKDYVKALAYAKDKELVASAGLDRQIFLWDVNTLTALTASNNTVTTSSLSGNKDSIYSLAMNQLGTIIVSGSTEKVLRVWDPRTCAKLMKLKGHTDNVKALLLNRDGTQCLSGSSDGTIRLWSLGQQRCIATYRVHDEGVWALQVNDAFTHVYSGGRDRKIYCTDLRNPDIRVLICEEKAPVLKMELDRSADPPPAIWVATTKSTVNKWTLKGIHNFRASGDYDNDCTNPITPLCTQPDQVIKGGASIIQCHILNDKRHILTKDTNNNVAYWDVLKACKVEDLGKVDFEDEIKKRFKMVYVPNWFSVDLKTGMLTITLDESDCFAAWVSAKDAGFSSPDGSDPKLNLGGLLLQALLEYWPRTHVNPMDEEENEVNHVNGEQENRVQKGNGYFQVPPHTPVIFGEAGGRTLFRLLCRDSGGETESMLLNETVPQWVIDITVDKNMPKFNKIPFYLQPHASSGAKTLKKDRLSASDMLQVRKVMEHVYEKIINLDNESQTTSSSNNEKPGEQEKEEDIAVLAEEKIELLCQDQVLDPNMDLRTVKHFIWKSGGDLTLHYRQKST

Row | Structure (SMILES) | Potency | outcome
1 | Cc1ccccc1-c1nc(NCc2cccs2)c2ccccc2n1 | 6 µM (active) | 
2 | COc1ccccc1-c1nccc(NCc2cccc(C)c2)n1 | 18.8 µM (active) | 
3 | COc1ccc(CNc2nc(-c3ccccc3OC)nc3ccccc23)c(OC)c1 | 14.5 µM (active) | 
4 | COc1ccccc1CNc1nc(-c2ccc(N(C)C)cc2)nc2ccccc12 | 10 µM (active) | 
5 | FC(F)(F)c1ccccc1-c1nccc(NCc2ccccc2)n1 | 9.6 µM (active) | 
6 | Cc1cccc(CNc2cc(-c3ccccc3C)ncn2)c1 | 26.3 µM (active) | 
7 | COc1ccc(CNc2ccnc(-c3ccccc3C(F)(F)F)n2)c(OC)c1 | 4.5 µM (active) | 
8 | FC(F)(F)c1ccccc1-c1nc(NCc2cccs2)c2ccccc2n1 | 3.3 µM (active) | 
9 | Clc1ccccc1-c1nccc(NCc2ccccc2)n1 | 20 µM (active) | 
10 | N#Cc1cccc(-c2ccc3ncnc(NCc4ccccc4)c3c2)c1 | 26.6 µM (active) | 
11 | COc1ccccc1-c1nccc(NCc2ccccc2)n1 | 16.9 µM (active) | 
12 | COc1ccccc1-c1nc(NCc2ccccc2)c2ccccc2n1 | 6.4 µM (active) | 
13 | FC(F)(F)c1ccccc1-c1nccc(NCc2cccs2)n1 |  | inactive
14 | Fc1ccc(Nc2nc(-c3cccnc3)nc3ccccc23)cc1 |  | inactive
15 | Cc1cccc(CNc2ccnc(-c3ccccc3C(F)(F)F)n2)c1 | 3 µM (active) | 
16 | Cc1noc(C)c1-c1nc(NCc2cccs2)c2ccccc2n1 | 5 µM (active) | 
17 | COc1ccccc1CNc1ccnc(-c2ccccc2C(F)(F)F)n1 | 4.2 µM (active) | 
18 | COc1cccc(-c2nccc(NCc3cccc(C)c3)n2)c1 | 13 µM (active) | 
19 | Cc1cccc(CNc2ccnc(-c3ccccc3Cl)n2)c1 |  | inactive
20 | FC(F)(F)c1ccccc1-c1nc(NCc2cccnc2)c2ccccc2n1 |  | inactive
21 | COc1ccccc1-c1cc(NCc2ccccc2)ncn1 | 10.9 µM (active) | 
22 | Cc1ccccc1-c1nc(NCc2cccnc2)c2ccccc2n1 |  | inactive
23 | COc1ccccc1-c1nc(NCc2cccs2)c2ccccc2n1 | 21.3 µM (active) | 
24 | c1ccc2c(Nc3ccncc3)nc(-c3ccc4c(c3)OCO4)nc2c1 | 28.6 µM (active) | 
